The values below come from PubChem BioAssay (NCATS).

“And” between values parts separate entries of the source, which are not always exact repeats. Equal values may be shown once. Unmarked numbers belong to inactive results. Inconclusive results are not listed. The source made the active and inactive calls. Unless noted, calls follow the shape of the dose curve; as a rule, active = well fitted curve in either direction with a large enough effect (not every such curve was filed as active); inconclusive = small, poorly fitted or top-dose-only effect, or another doubt; inactive = flat fitted curve, though single readings scatter. A value given as a limit tells only on which side of the number the result lay.

Assay [1] is described as follows: AP1 Signaling Pathway (AID 357).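 Also: ME-180 reporter cells stimulated with EGF at its EC50 level; % is scaled to controls: 0 for no effect and ±100 for the full control effect.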 As to conditions: ME-180 AP-1-bla reporter, EGF-induced, beta-lactamase ratio, 5 h. In a few lines:
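AP-1-bla ME-180 cells, Opti-MEM + 0.5% dialyzed FBS, plated overnight 37 °C. Cpd titration + EC50 EGF, 5 h 37 °C. CCF4 2.5 h RT; ex 405, em 460/530 ratio → %activity, AC50.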

In assay [2] the target is Cytochrome P450 1A2 (Homo sapiens) (UniProt P05177). Briefly: p450-cyp1a2 (AID 410; calls by dose curve; also: potency is read from the fitted curve at half-maximal effect;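 as to activity change, negative = inhibition: -100% = full effect of reference inhibitor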). Conditions: recombinant CYP1A2, luciferin-ME demethylation, luminescence; series mostly up to 57 µM. The essentials: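 Read-out is luminescence from luciferin produced by CYP1A2 demethylation of Luciferin-ME (100uM, at Km). Detection reagent stopped the 60 min NADPH-dependent reaction; signals were normalized to 57 uM furafylline.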
Chain of Cytochrome P450 1A2 (Homo sapiens) (P05177 whole entry, looked up): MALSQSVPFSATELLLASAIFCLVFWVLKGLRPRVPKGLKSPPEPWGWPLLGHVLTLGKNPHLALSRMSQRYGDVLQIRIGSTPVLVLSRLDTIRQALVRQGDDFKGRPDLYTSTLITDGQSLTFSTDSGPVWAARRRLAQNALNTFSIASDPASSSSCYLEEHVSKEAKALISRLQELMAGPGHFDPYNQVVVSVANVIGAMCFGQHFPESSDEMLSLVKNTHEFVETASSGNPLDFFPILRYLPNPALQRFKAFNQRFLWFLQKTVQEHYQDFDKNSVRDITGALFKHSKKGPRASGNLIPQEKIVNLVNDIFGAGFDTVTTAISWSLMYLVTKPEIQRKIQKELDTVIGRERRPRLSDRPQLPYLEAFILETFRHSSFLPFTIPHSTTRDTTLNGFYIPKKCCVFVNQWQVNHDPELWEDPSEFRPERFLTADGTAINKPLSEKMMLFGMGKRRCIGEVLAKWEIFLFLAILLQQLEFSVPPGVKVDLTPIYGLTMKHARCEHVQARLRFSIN

Assay [3] is described as follows: NFAT Signaling Pathway (AID 444).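 Also: carbachol stimulus at about its EC50 of 1 µM final; % is scaled to controls: 0 for no effect and ±100 for the full control effect.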 Conditions: Jurkat NFAT-bla M1, carbachol, beta-lactamase ratio, 5 h; at 38 µM (top of the series) unless noted. The essentials:
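Jurkat cells carrying an NFAT-driven β-lactamase reporter and co-transfected muscarinic M1 receptor were treated with compound plus carbachol (1 uM final, an EC50 level) for 5 h at 37 °C. CCF4 loading followed for 1 h at RT; 460/530 nm ratio gave %activity.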

Assay [4] can be described thus: Stat Signaling Pathway (AID 446).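 Also: ME-180 cervical cancer cells given 40 pM IL-6 alongside compound; SIE-controlled beta-lactamase reporter measured as 460/530 nm FRET emission ratio; % is scaled to controls: 0 for no effect and ±100 for the full control effect.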 As to conditions: ME-180 (cervical carcinoma) SIE beta-lactamase reporter, IL-6 stimulated, 5 h. The essentials: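 Overnight-plated ME-180 cells bearing a STAT Inducible Element beta-lactamase reporter; 5 h co-exposure to compound and 40 pM IL-6; values normalized to 300 pM IL-6 and 125 nM JAK inhibitor controls.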
The target of assay [5] is Glucocorticoid receptor (Homo sapiens) (UniProt P04150). Briefly: GR-GFP Redistribution (AID 450;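 active = compounds whose dose series gives a full or clear partial fitted curve of increased nuclear translocation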; also: potency is read from the fitted curve at half-maximal effect). Conditions: U2OS GR-GFP nuclear translocation, laser cytometry, 2 h.
Chain of Glucocorticoid receptor (Homo sapiens) (P04150 whole entry, looked up, the tested form may be a part): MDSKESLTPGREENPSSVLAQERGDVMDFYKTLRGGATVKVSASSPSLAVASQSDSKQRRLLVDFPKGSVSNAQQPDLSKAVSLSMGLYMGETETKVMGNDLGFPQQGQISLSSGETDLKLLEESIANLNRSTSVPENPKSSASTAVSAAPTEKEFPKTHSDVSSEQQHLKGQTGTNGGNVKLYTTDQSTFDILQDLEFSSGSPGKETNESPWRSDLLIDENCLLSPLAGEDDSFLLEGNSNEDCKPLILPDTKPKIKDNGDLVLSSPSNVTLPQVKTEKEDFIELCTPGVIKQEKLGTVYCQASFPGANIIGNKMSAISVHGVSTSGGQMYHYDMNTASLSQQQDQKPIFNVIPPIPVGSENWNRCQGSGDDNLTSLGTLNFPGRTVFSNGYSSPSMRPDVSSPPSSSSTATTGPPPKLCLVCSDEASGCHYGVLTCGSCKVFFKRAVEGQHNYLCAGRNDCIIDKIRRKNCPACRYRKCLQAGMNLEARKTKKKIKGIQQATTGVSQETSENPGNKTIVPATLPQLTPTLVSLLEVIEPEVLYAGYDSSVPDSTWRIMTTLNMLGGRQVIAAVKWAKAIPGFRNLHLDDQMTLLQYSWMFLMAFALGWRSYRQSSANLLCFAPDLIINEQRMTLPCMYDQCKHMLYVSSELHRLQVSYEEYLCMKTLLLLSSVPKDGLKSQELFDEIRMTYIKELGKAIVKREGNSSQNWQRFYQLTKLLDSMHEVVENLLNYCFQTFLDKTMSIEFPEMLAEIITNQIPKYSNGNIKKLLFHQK
For assay [6], the target named is 3',5'-cyclic-AMP phosphodiesterase 4B (Homo sapiens) (UniProt Q07343). Nature of the assay: qHTS Assay for Inhibitors of PDE-IV (AID 607; active = well fitted activation curve with a large enough effect in the main read-out, with a control signal flat, not every such curve was filed as active; also: % of control where 0% means no effect). As to conditions: HEK293 ACTOne CNG channel cells, membrane potential fluorescence; series mostly up to 22.9 µM. The essentials:
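Live HEK293 cells with a modified cyclic nucleotide-gated (CNG) channel report intracellular cAMP via membrane-potential dye fluorescence (ex 535/em 590 nm). Endogenous PDE-IV was targeted. Compounds were tested at up to 22.9 uM final; RO 20-1724 100 uM served as control.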
For orientation: qHTS replaces the single test concentration by a dilution series.

Assay [7] addresses Lysosomal acid glucosylceramidase (Homo sapiens) (UniProt P04062). Nature of the assay: Glucocerebrosidase-p2 (AID 348; in the data active = potency below about 10 µM; also: potency is read from the fitted curve at half-maximal effect). As to conditions: purified GBA, blue fluorogenic substrate, 40 min. In a few lines: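 Normal human glucocerebrosidase (0.2 nM) with blue fluorogenic substrate (80 uM final) in citrate/phosphate pH 5.9 with 10mM sodium taurocholate, 0.01% tween-20; 40 min RT, NaOH/glycine stop; fluorescence Ex 365/Em 440; AC50 from a titration from 0.6 nM upwards.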

Assay [8] deals with Mitogen-activated protein kinase 10 (Mus musculus) (UniProt Q61831). Briefly: JNK3 AlphaScreen Assay (AID 530).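 Also: kinase came from lysate of stimulated human HepG2 cells; signal reports phosphorylation of biotinylated GST-cJun 1-79 at Ser73 with 10 µM ATP; % is scaled to controls: 0 for no effect and ±100 for the full control effect.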 As to conditions: JNK3 lysate, c-Jun phosphorylation; series mostly up to 57.1 µM. The essentials:
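Biotinylated GST-cJun(1-79) served as substrate for JNK3 in HepG2 lysates stimulated with IL-1beta and TNF-alpha. ATP was 10 uM final, pH 7.6. Ser73 phosphorylation was quantified by AlphaScreen (680 nm excitation).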
For orientation: Alpha assays give light when donor and acceptor beads are brought close together.

In assay [9] the target is Glucocorticoid receptor (Homo sapiens) (UniProt P04150). Briefly: GR-EFC Redistribution (AID 451; calls by dose curve; also: potency is read from the fitted curve at half-maximal effect). Conditions: CHO-K1 GR-EFC translocation, beta-gal luminescence, 2 h. The essentials: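 CHO-K1 cells stably expressing nuclear-localized β-gal enzyme acceptor and GR fused C-terminally to the enzyme donor fragment; ligand-driven nuclear translocation restores β-gal by complementation. Compounds titrated up to 46 uM final, 2 h at 37 °C; luminescence read.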

The nature of assay [10]: Cell Viability - BJ (AID 421; calls by dose curve;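 also: potency is read from the fitted curve at half-maximal effect; cells exposed to compound for 40 hours at 37 °C before readout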). As to conditions: BJ fibroblast viability, qHTS. In a few lines:
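Quantitative HTS: ATP depletion in BJ cells after 40 hr compound exposure in complete culture medium, detected with CellTiter-Glo; AC50 from standard Hill fits.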

The nature of assay [11]: Cell Viability - Jurkat (AID 426;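 active = dose-dependent loss of cell ATP signal giving a full or clear fitted curve, ranked by lower potency value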;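 also: potency is read from the fitted curve at half-maximal effect; cells exposed to compound for 40 hours at 37 °C before ATP read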). As to conditions: qHTS. The essentials:
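Cytotoxicity was scored as loss of cellular ATP, measured by luciferase-based luminescence, in Jurkat clone E6-1 cells after 40 h compound treatment; tamoxifen and doxorubicin served as positive controls.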

Assay [12] in a line: Cell Viability - Hek293 (AID 427;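 active = compounds whose dose-response curve shows a full or clear partial loss of cell viability, called from curve shape rather than a numeric limit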;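 also: potency is read from the fitted curve at half-maximal effect; cells exposed to compound for 40 hours at 37 °C before reading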). Conditions: qHTS. The essentials:
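AC50 values derive from Hill-modelled concentration-response of ATP-based luminescence, normalized between DMSO-only and 100 uM tamoxifen controls. Cells were exposed in complete culture medium for 40 hr at 37 °C before detection.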

Assay [13] in a line: Cell Viability - MRC5 (AID 434; calls by dose curve;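 also: potency is read from the fitted curve at half-maximal effect; potency reflects cytotoxicity seen as loss of intracellular ATP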). Conditions: MRC5 lung fibroblast viability, qHTS. The essentials:
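Decrease in intracellular ATP, quantified by luciferase light output, reflects compound toxicity toward MRC5 cells exposed for 40 hr in complete culture medium. Concentration-response curves, scaled between DMSO and 100 uM tamoxifen, gave AC50 values.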

Assay [14] can be described thus: Cell Viability - SK-N-SH (AID 435; calls by dose curve;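 also: potency is read from the fitted curve at half-maximal effect; compound exposure lasted 40 h at 37 °C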). Conditions: SK-N-SH neuroblastoma cell viability qHTS. The essentials:
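SK-N-SH human neuroblastoma cells (1500/well) were exposed to compounds in complete medium for 40 h at 37 °C, and intracellular ATP was then measured by CellTiter-Glo luminescence. AC50 was taken from Hill fits, normalized to DMSO and 100 uM tamoxifen.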

Assay [15] can be described thus: Cell Viability - NIH 3T3 (AID 541; active = well fitted curve in the direction sought with a large enough effect; an effect the other way counts as inactive or inconclusive;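 also: plate controls were DMSO alone for no effect and tamoxifen positive control for full effect; nearly all actives have a fitted effect of over 25% in size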). As to conditions: NIH 3T3 cell viability, qHTS; activity change, negative = cytotoxicity: at 92.2 µM (top of the series). The essentials: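 In this cytotoxicity screen, acute toxicity is scored as an ATP drop measured by CellTiter-Glo in NIH 3T3 fibroblasts following a 40 hr, 37 °C incubation with compound.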
Assay [16] in a line: Cell Viability - HUV-EC-C (AID 542; active = well fitted curve in the direction sought with a large enough effect; an effect the other way counts as inactive or inconclusive; also: % is scaled to controls: 0 for no effect and ±100 for the full control effect; nearly all actives have a fitted effect of over 35% in size). As to conditions: HUV-EC-C endothelial cell viability, qHTS; series mostly up to 92.2 µM. The essentials:
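Concentration-dependent ATP loss in HUV-EC-C cells is the measure. Exposure lasts 40 hr at 37 °C; luminescence follows CellTiter-Glo addition, and Hill fits give AC50.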

The nature of assay [17]: Cell Viability - H-4-II-E (AID 543; active = well fitted curve in the direction sought with a large enough effect; an effect the other way counts as inactive or inconclusive; also: % is scaled to controls: 0 for no effect and ±100 for the full control effect; nearly all actives have a fitted effect of over 35% in size). As to conditions: H-4-II-E rat hepatoma viability; series mostly up to 92.2 µM. In a few lines: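 AC50 from Hill-modelled qHTS concentration-response curves. H-4-II-E rat hepatoma cells in complete medium, 40 hr exposure at 37 °C, viability by CellTiter-Glo ATP luminescence.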
Assay [18] in a line: Cell Viability - Renal Proximal Tubule (AID 545; active = well fitted curve in the direction sought with a large enough effect; an effect the other way counts as inactive or inconclusive;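 also: 0% = DMSO only and -100% = 100 µM tamoxifen; nearly all actives have a fitted effect of over 40% in size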). Conditions: renal proximal tubule cells viability, primary cells of rat origin; activity change, negative = cytotoxicity: at 91.7 µM (top of the series). In a few lines: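 Primary rat renal proximal tubule cells (1000/well) were treated with compounds for 40 hr at 37 °C in complete medium. Intracellular ATP was measured by CellTiter-Glo luminescence, and AC50 values came from Hill-equation fits of concentration-response data.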

Assay [19] is described as follows: Cellular Toxicity (caspase-3) HepG2 (AID 654; active = well fitted curve in the direction sought with a large enough effect; an effect the other way counts as inactive or inconclusive;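 also: cells exposed to compound for 16 hours before reading; 0% = DMSO alone and 100% = caspase signal from 100 µM tamoxifen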). Conditions: HepG2 caspase-3 activation, luminescence; series mostly up to 92.2 µM. In a few lines:
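Concentration-response AC50 values reflect caspase-3/7 induction in HepG2 cells after 16 hours of compound exposure, quantified by luminescence from liberated aminoluciferin and referenced to 100 uM tamoxifen as full stimulation.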

A short description of assay [20]: Cellular Toxicity (caspase-3) Jurkat (AID 655; active = well fitted curve in the direction sought with a large enough effect; an effect the other way counts as inactive or inconclusive;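 also: cells exposed to compound for 16 h at 37 °C before reading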). As to conditions: Jurkat caspase-3 activation, luminescence; series mostly up to 92.2 µM. In a few lines: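 Jurkat cells (5000/well) in complete medium were treated with compounds for 16 hr at 37 °C, then Caspase-Glo 3/7 luminescence was read after 20 min at room temperature. Data normalized to DMSO (basal) and 100 uM tamoxifen (100%); AC50 from Hill fit.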

Chain of 3',5'-cyclic-AMP phosphodiesterase 4B (Homo sapiens) (Q07343 whole entry, looked up): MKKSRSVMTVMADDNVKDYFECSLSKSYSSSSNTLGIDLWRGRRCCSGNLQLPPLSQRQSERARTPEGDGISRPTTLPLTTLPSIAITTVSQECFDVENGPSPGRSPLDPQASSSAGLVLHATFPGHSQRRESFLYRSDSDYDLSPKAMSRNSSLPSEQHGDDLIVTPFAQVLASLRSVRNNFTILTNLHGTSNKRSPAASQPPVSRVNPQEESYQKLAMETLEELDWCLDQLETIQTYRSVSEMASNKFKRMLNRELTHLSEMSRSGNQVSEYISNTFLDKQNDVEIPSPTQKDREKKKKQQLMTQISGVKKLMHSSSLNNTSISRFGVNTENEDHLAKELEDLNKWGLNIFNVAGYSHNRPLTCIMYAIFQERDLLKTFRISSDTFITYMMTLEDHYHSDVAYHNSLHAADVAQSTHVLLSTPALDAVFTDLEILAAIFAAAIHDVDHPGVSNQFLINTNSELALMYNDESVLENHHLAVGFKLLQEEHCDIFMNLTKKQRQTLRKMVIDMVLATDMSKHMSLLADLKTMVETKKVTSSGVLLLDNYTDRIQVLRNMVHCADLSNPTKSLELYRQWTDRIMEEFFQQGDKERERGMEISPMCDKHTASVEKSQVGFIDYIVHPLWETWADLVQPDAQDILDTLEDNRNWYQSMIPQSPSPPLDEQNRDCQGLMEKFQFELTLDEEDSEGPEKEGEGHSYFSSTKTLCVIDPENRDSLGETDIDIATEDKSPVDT
Chain of Lysosomal acid glucosylceramidase (Homo sapiens) (P04062 whole entry, looked up): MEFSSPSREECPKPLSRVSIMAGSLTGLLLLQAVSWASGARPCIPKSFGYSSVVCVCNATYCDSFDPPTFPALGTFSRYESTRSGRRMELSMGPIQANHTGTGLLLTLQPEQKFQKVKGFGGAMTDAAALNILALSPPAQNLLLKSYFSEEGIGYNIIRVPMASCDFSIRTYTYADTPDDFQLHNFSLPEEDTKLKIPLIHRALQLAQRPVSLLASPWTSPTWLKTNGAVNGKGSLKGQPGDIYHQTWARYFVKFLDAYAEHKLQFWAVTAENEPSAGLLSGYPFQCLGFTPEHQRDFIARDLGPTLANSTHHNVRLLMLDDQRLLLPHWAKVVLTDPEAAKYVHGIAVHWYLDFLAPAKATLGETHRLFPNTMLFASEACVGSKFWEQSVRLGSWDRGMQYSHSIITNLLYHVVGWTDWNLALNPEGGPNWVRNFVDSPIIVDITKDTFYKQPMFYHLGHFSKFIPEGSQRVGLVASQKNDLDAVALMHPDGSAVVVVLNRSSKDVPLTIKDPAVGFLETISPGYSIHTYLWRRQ

For `O=C(O)c1cc(=O)c2c(Cl)cc(Cl)cc2[nH]1`, the activity change, negative = inhibition was -8.48% in assay [1] (at 38 µM (top of the series)) and 0.544% in assay [3]. The Potency result in assay [2] was “inactive”. Further, the activity, negative = inhibition in assay [4] (at 38 µM (top of the series)) was 15.7%. The Potency in assay [5] is greater than 46 µM. In addition, in assay [6], the compound was called inactive.
Turning to `Clc1ccccc1-c1nc(-c2ccncc2)no1`, the Potency in assay [7] was greater than 11.4 µM; in [2] it was 79.4 nM (active). Also, the activity change, negative = inhibition is -0.307% in assay [1] (at 7.69 µM (top of the series)), -8.15% [at 7.69 µM] in assay [3] and 3.99% [at 11.4 µM] in assay [8]. Also, in [4] (at 7.69 µM (top of the series)), the activity, negative = inhibition was -6.11%. Also, in assay [6], the result was inactive.
Consider `CNCC[C@H](Oc1ccc(C(F)(F)F)cc1)c1ccccc1`, for which the activity change, negative = inhibition in assay [1] (at 17.2 µM (top of the series)) is 21.4%; in assay [1] (at 38 µM (top of the series)), 29.8% and 23.7%; in assay [3] it was -28% and -21.6% and -27.9%. Besides, the Potency in assay [2] was 20 µM (active) and 5.01 µM (active) and 31.6 µM (active). Besides, the activity, negative = inhibition in assay [4] (at 17.2 µM (top of the series)) is -1.77%; in assay [4] (at 38 µM (top of the series)) it was -30.6% and 21.5%. In addition, in assay [8], the Potency result is “inactive”.
For `CN1CCc2cc(NC(=O)Nc3cccnc3)ccc21`, the figures for the activity change, negative = inhibition in [1] (at 38 µM (top of the series)) and in assay [3] were -1.43% and 4.73%, respectively. Moreover, the values for the Potency in assay [2], in assay [5] and in assay [9] were 79.4 nM (active), greater than 46 µM and greater than 46 µM, respectively. Further, in assay [4] (at 38 µM (top of the series)), the activity, negative = inhibition was 4.31%. Also, the Potency result in assay [8] is “inactive”. Moreover, the call in assay [6] was inactive.
As for `O=C(c1cc(O)c(O)c([N+](=O)[O-])c1)c1ccccc1F`, the figures for the activity change, negative = inhibition in assay [1] (at 38 µM (top of the series)) and in [3] were -17.8% and 0.576%, respectively. In [2], the Potency result is “inactive”. Also, the activity, negative = inhibition in assay [4] (at 38 µM (top of the series)) is -12.2%. For the same compound, the Potency in assay [5] and in [9] was greater than 46 µM in each case. The result in assay [6] was inactive.
Turning to `Nc1cc(-c2ccncc2)c[nH]c1=O`, the activity change, negative = inhibition was -9.46% in assay [1] (at 17.2 µM (top of the series)) and -1.83% [at 17.2 µM] in assay [3]. Further, the Potency is 15800 nM (active) in [2] and greater than 20.6 µM in [5]. In assay [4] (at 17.2 µM (top of the series)), the activity, negative = inhibition was -17.5%. In [8], the Potency result is “inactive”. Further, the outcome in [6] was inactive.
As to `Nc1ccc(O)c(C(=O)O)c1`, the activity change, negative = inhibition was 12.5% in [1] (at 17.2 µM (top of the series)) and -25.5% [at 17.2 µM] in assay [3]. The Potency result in assay [2], in assay [8], in [15], in assay [16], in assay [17] and in assay [19] was “inactive” throughout. In addition, in assay [20], the Potency result is “inactive”. The Potency in [10] was greater than 92 µM; in assay [11], greater than 92 µM; in assay [12] it was greater than 92 µM; in [13] it was greater than 92 µM; in assay [14] it was greater than 92 µM; in assay [9], greater than 20.6 µM. The activity, negative = inhibition in assay [4] (at 17.2 µM (top of the series)) is -23.9%. The activity change, negative = cytotoxicity in assay [18] is 10.5%. Besides, the outcome in [6] was inactive.
